Experimental data reported in the OligoGym collection.

biological target: FBXO43; assay: pooled miR-30 sensor sort-seq; sequence = guide strand; conditions: shRNA
Note: reference of the scale not given here.

Sequence | sensor-assay potency score (higher = more potent)
TTCATGTCCACTATTTTCCTGT | 0.372
TTGAACAACAATTTCACGCCAA | 0.6
TTCTTGAAAAGAACCCTCCTGG | 0.0426
TTATCTATATTATCAAAGCTAC | -0.969
TTTATCTTGAACAACAATTTCA | -0.614
TTATCTTGAACAACAATTTCAC | 0.0349

biological target: FBXO8; assay: as above; conditions: shRNA

Sequence | sensor-assay potency score (higher = more potent)
TAGGACAAGATGGTAAAGCTTA | -0.15
TTCATCATTCGCAAGGTCCTGC | 0.558
TTGCTCGCAGCCATTCTCCTGC | -0.359
TTCATCAAGATAGATTCTCAGT | -0.522
TTTATCATTCGTTAACAGCTGT | 0.355
TTCCTTTGGCGAATCATCCAGG | -0.484
TTGCTCACTGTAGCCTTCTTGT | -1.19
TTGTACAGAAGATAAACTTTGC | -0.385
TAGCACAGTACATAGACAGCAT | 0.733
TTAGTCTGAAGTAAAAACTGAA | -0.599
TCATCCAAGACATCTCTCCTTT | 0.239

biological target: FBXW9; assay: as above; conditions: shRNA

Sequence | sensor-assay potency score (higher = more potent)
TTGACGTTGCGATCTCGGGAGC | -1.12
TAAGGTCTTGATCAGAACCTGG | -0.161
TCGCTCTCAACTGAGAGCGGGG | -1.29
TTCTTCTCTTCCACCACTGGGT | -0.376
TTCGCTCTCAACTGAGAGCGGG | -0.823
TTCTCTTCCACCACTGGGTAGG | -0.729
TAGATGGTCACCTTCTTGTCAT | -0.453
TCGTAGATGGTCACCTTCTTGT | -0.618
TCGCTTAGTGCCTAAGGTCTTG | -0.92
TATCTCGCCGAACTGCTGCCCA | -0.658
TACTATTTCGCTTAGTGCCTAA | -0.65
TTCACTGTGCTGTCCCAGGAGC | -1.05

biological target: FCF1; assay: as above; conditions: shRNA

Sequence | sensor-assay potency score (higher = more potent)
TTATGCTGAGTTACTCTCTGTA | 0.221
TTCAGCCATTACACAATCGGTT | -0.926
TTCCTTTGTGTGTACATGGTAA | -0.531
TTCATGGTCGCATACTTCCTTG | -1.25
TCTGAGACTAAGCATTCGCTTC | -1.06
TTTTAATCTATCCTTTTCTTTA | -1.02
TTAGGTTTTAATCTATCCTTTT | -0.692
TTTTAGGTTTTAATCTATCCTT | -0.595
TGTGTGTACATGGTAATCGTTC | -0.765
TTGGGGAACTTCTCTTTCCTTT | -0.569
TTTAGGTTTTAATCTATCCTTT | -0.181
